# IMPase Li cell – IMPase inhibition in cells with lithium potentiation; CHO-M1 cells, IP1 TR-FRET (IP-One), carbachol + lithium; Potency, µM (highest dose often 59.4 µM), for inactives: at the top dose activity, negative = IMPase inhibition, most hits filed as inhibitors; actives 0.35% (n = 210,000);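 also: IP1 builds up when IMPase is blocked and the TR-FRET signal falls; plate controls were basal vehicle for no effect and high inhibitor control for full effect; nearly all actives have a fitted effect of over 50% in size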
#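 Steps: plate 2000 CHO-M1 cells per well and culture 16–30 h; add compound and lithium; incubate 30 min, 37C; add d2-IP1 tracer and Eu cryptate anti-IP1 antibody in lysis buffer; read after 10 min at room temperature.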
# LMNA splice mod – LMNA splicing modulation. HeLa LMNA splicing GFP/RFP minigene ratio, 48 h. Potency, µM (top dose mostly 46.1 µM), for the others: at the highest dose ratio change, negative = inhibition, actives largely listed as inhibitors. actives 0.01% (n = 200,000). AID 1487; active = well fitted inhibition curve with a large enough effect in the signal ratio, with a control signal flat, not every such curve was filed as active; inconclusive = small, poorly fitted or top-dose-only effect, or effect the other way, or a change in a side signal; the % refers to the signal ratio
#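 Read-out is the ratio of GFP to DsRed2 object intensity, acquired by 488 nm laser-scanning cytometry on HeLa lamin A-EGFP minigene reporter cells. Compound incubation 48 hrs at 37 °C in Opti-MEM with 2% FBS; DMSO 0.5% final.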
# Luc counter – Kinase-Glo luciferase inhibition (counter-screen) | AID 1379 | Potency, µM (highest dose often 38.3 µM), without a hit: at the highest dose activity change, negative = inhibition, actives largely listed as inhibitors | Kinase-Glo luciferase, ATP luminescence, 8 min | actives 0.28% (n = 200,000); also: nearly all actives have a fitted effect of over 60% in size
#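 Inhibition of Kinase-Glo luciferase light generation was assessed at 10 uM ATP in pH 7.2 imidazole buffer, with luminescence measured after eight minutes at ambient temperature.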
# HPGD block – inhibitors of human 15-hydroxyprostaglandin dehydrogenase (HPGD); purified HPGD, NADH fluorescence kinetic, PGE2 substrate; Potency, µM, inactives show at the top dose activity change, negative = inhibition, most hits filed as inhibitors; actives 4.3% (n = 150,000); active = well fitted inhibition curve with a large enough effect, not every such curve was filed as active; inconclusive = small, poorly fitted or top-dose-only effect, or another doubt; inactive = no such curve, though single readings can be large or run the other way
#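 NADH formation kinetics: reaction with 30 uM PGE2 and 1 mM NAD+ (final), 20 nM enzyme, Tris-HCl pH 8 with Tween 20, after 15 min compound preincubation at room temperature. Fluorescence change, last versus first of five reads.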
# ALDH1A1 inh – blocks purified human ALDH1A1 activity; P00352; actives 7.3% (n = 220,000); Purified ALDH1A1, NADH fluorescence, propionaldehyde substrate; Potency, µM (titrated, usually from 75.3 µM), for inactives: top-dose activity, negative = inhibition, usual class: inhibitors; active = well fitted inhibition curve with a large enough effect, not every such curve was filed as active; inconclusive = small, poorly fitted or top-dose-only effect, or another doubt; inactive = no such curve, though single readings can be large or run the other way;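 also: plate controls were no enzyme wells and a reference inhibitor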
# Target sequence (P00352 whole entry, looked up): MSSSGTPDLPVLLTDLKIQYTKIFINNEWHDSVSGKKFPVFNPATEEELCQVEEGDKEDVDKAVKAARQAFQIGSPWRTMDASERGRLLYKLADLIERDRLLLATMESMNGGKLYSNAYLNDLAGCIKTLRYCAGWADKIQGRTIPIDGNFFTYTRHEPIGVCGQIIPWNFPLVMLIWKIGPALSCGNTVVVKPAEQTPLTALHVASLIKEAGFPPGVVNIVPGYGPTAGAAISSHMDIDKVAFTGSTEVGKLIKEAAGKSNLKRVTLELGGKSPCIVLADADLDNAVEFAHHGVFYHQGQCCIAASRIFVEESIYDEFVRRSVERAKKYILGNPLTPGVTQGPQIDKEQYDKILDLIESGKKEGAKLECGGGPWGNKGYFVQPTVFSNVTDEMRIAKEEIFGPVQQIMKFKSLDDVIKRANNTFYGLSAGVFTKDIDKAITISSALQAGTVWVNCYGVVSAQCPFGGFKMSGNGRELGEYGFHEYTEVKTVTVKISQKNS
# Numbers without * were called inactive; u = inconclusive; x = not tested or not shown; [ ] = remark or other dose. Only some compounds are listed: those with a hit (about 9% of all), similar ones and a draw of the others. Unless noted, calls follow the shape of the dose curve; as a rule, active = well fitted curve in the direction sought with a large enough effect; inconclusive = small, poorly fitted or top-dose-only effect, or another doubt; inactive = no such curve, though single readings can be large; an effect the other way counts as inactive or inconclusive. Unless noted, % is scaled to controls: 0 for no effect and ±100 for the full control effect; potency is read from the fitted curve at half-maximal effect.
SMILES,IMPase Li cell,LMNA splice mod,Luc counter,HPGD block,ALDH1A1 inh
COCCNc1ccnc(-c2ccccc2CN(C)C)n1,6%,-1%,-4%,-3%,10%
O=C(c1ccc(Br)cc1)N1CCN(CCc2ccncc2)CC1,x,7%[46 µM],x,x,x
Cc1nnc(NC(=O)C2C3C=CC(O3)C2C(=O)O)s1 (stereo not drawn),7%[38.3 µM],13%,2%,-13%,28µM*
CCCC(=O)NCc1ccc2c(c1)cc(C)n2C,-13%[38.3 µM],6%,0%,7.9µM*,-5%
c1cncc(CSc2ncnc3nc[nH]c23)c1,-10%,x,-1%[7.66 µM],-3%,2%[13.5 µM]
O=Cc1cn(CC(=O)N2CCc3ccccc32)c2ccccc12,6%,-22%[46 µM],2%,x,18µM*
CCN1C(=S)SC(=O)C1=C1C=C(C)OC(C)=C1,10%[38.3 µM],2%,14%,-12%,-2%
Cc1nn2c(NCCOCCO)c3c(nc2c1-c1ccccc1)CCCC3,-6%[38.3 µM],4%,-7%,-15%,32µM*
O=C(CC(Nc1cccc(Cl)c1Cl)C(=O)O)c1ccccc1 (stereo not drawn),13%,x,2%,x,0.35µM*
Cc1ccc(C)c(C(=O)COc2ccc(C)nc2[N+](=O)[O-])c1,29%[38.3 µM],u,0%,-16%,1.6µM*
COc1ccc(CCNC(=O)CSc2nnc(-c3cccc(C)c3)o2)cc1OC,3%[38.3 µM],11%,-2%,-26%,18µM*
N/C(=N\OC(=O)C1CC1)c1ccc([N+](=O)[O-])s1,x,x,x,x,-3%
Cc1nn(CCc2nc(-c3ccco3)cs2)c2[nH]c(=O)cc(C(F)(F)F)c12,u,7%,-3%,u,2.5µM*
COc1cccc(C2NC(=O)NC(O)(C(F)(F)F)C2C(=O)c2cccnc2)c1OC (stereo not drawn),1%[38.3 µM],4%,-3%,4%,11µM*
Cc1ccc(S(=O)(=O)N/N=C/c2cccc([N+](=O)[O-])c2)cc1,-3%,u,4%,-3%,u
Cc1cc2c(C)nc(Cc3ccccc3)nc2o1,20%[38.3 µM],2%,-6%,-30%,8.9µM*
Cc1oc(-c2ccccc2)nc1CNC(=O)Nc1ccccc1,x,7%[46 µM],x,x,x
NNC(=O)c1sccc1OCc1ccc(Cl)cc1,39%,-29%[46 µM],-5%,x,2.2µM*
CCN1C(=O)[C@H]2[C@@H]3[C@H](O)C=CC(=O)[C@H]3CC[C@H]2C1=O,x,x,x,x,3.2µM*
O=[N+]([O-])c1ccccc1Oc1ccccc1Cl,12%,2%,2%,32µM*,10%
O=C(COC(=O)C1CC(=O)N(Cc2ccccc2)C1)Nc1ccc(Cl)cc1F (stereo not drawn),3%,u,2%,x,1%
CCNC(=O)C/C(C)=N/NC(=O)C1CCCCC1,1%,-11%,-1%,-4%,3%
O=C(NCc1ccccc1)C(c1ccco1)N(C(=O)c1ccccn1)c1ccc(F)cc1 (stereo not drawn),-1%,16%[46 µM],-1%,x,-8%
Cc1c(C(=S)NC(=O)C2CC2)c(=O)n(-c2ccccc2)n1C,8%,11%[46 µM],-1%,x,18µM*
CCOc1ccc(CNC(=O)Cn2nc(C)c3nn(-c4ccc(Cl)cc4)c(C)c3c2=O)cc1,x,-8%[46 µM],x,x,x
SMILES,IMPase Li cell,LMNA splice mod,Luc counter,HPGD block,ALDH1A1 inh
CC(C)C(=O)NCc1cc(-c2ccccc2)no1,-6%,-8%[46 µM],3%,x,-1%
O=C(CN1CCN(C2CCCCC2)CC1)Nc1cccc2ccccc12,10%,2%[46 µM],3%,x,u
CCOC(=O)N1CCC(NC(=O)c2ccc(CS(=O)(=O)c3ccccc3C)o2)CC1,-4%[38.3 µM],-18%,0%,-18%,11µM*
COc1ccc(C(=O)CC(c2ccccc2)C2CCCCC2=O)cc1 (stereo not drawn),44%[38.3 µM],-11%,-2%,-15%,0.5µM*
COC(=O)CSc1ccc(S(=O)(=O)N2CCCCCC2)cc1[N+](=O)[O-],0%,x,0%,x,10µM*
Cc1ccc(C)c(NC(=O)CSc2nccn2-c2cccc(C)c2C)c1,x,-23%[46 µM],x,x,x

# Source: PubChem
